Measured values from PubChem BioAssay (NCATS).
Several values for one entry are separate records, joined by “and”; a condition that tells them apart may be missing. Equal values may be shown once. Inconclusive results are not listed. Some compounds were tested as several samples or in several runs, with calls that do not always agree. Activity calls are given as the source filed them. Calls come from the whole dose curve; as a rule, active = well fitted curve in the direction sought with a large enough effect; inconclusive = small, poorly fitted or top-dose-only effect, or another doubt; inactive = no such curve, though single readings can be large; an effect the other way counts as inactive or inconclusive.

Experiments:
[1] = system: TAB165; assay: qHTS profiling for inhibitors of Plasmodium falciparum proliferation (AID 504749);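 note: 0% = DMSO vehicle and full inhibition = artemisinin control; nearly all actives have a fitted effect of over 60% in size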; details: P. falciparum in erythrocytes, SYBR Green DNA, 72 h; series mostly up to 28.7 µM
Outline: (§1)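 SYBR Green fluorescence of parasite DNA, read after lysis and overnight dark incubation, measured growth over 72 h in erythrocyte culture at 0.3% parasitemia and 2.5% hematocrit. Data normalised to DMSO and 0.29 uM artemisinin, with plate-drift correction.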

[2] = system: W2; assay: as above; details: P. falciparum in erythrocytes, SYBR Green DNA, 72 h; series mostly up to 28.7 µM
Outline: as §1

[3] = system: CRL-7250; assay: Cytotoxic Profiling of Annotated Libraries Using Quantitative High-Throughput Screening (AID 1296008); details: Five cell lines viability, CellTiter-Glo ATP luminescence, 48-72 h; max response: stronger effect = lower value; note: nearly all actives have a fitted effect of over 60% in size; note: potency is the fitted concentration of half-maximal effect; for max response: % is set by controls: 0 for no effect and ±100 for the full control effect
Outline: (§2)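 Cytotoxicity was measured as CellTiter-Glo ATP luminescence, read after 10 min at room temperature. Compound treatment of the cells lasted 48 or 72 hr at 37 degrees Celsius in a qHTS format.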

[4] = system: HEK293; assay: as above; details: Five cell lines viability, CellTiter-Glo ATP luminescence, 48-72 h; max response: stronger effect = lower value
Outline: as §2

[5] = system: HaCat; assay: as above; details: Five cell lines viability, CellTiter-Glo ATP luminescence, 48-72 h; max response: stronger effect = lower value
Outline: as §2

[6] = system: KB-3-1; assay: as above; details: Five cell lines viability, CellTiter-Glo ATP luminescence, 48-72 h; max response: stronger effect = lower value
Outline: as §2

[7] = system: NIH3T3; assay: as above; details: Five cell lines viability, CellTiter-Glo ATP luminescence, 48-72 h; max response: stronger effect = lower value
Outline: as §2

[8] = system: HACAT; assay: qHTS assay to identify novel small-molecules to repurpose for Merkel cell carcinoma treatment (AID 1296009); details: MCC and control cell lines, CellTiter-Glo viability, 72 h; at 44.8 µM (top of the series) unless noted; note: nearly all actives have a fitted effect of over 60% in size; note: potency is the fitted concentration of half-maximal effect
Outline: (§3)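 Cell viability, measured as CellTiter-Glo luminescence, was normalized between DMSO and no-cell wells. The cells had been exposed to 8- or 11-point compound dilutions for 72 hr at 37 degree celsius.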

[9] = system: MCC-13; assay: as above; details: MCC and control cell lines, CellTiter-Glo viability, 72 h; series mostly up to 46 µM
Outline: as §3

[10] = system: MCC-26; assay: as above; details: MCC and control cell lines, CellTiter-Glo viability, 72 h; series mostly up to 46 µM
Outline: as §3

[11] = system: MKL-1; assay: as above; details: MCC and control cell lines, CellTiter-Glo viability, 72 h; series mostly up to 46 µM
Outline: as §3

[12] = system: MKL-2; assay: as above; details: MCC and control cell lines, CellTiter-Glo viability, 72 h; series mostly up to 46 µM
Outline: as §3

[13] = system: NIH3T3; assay: as above; details: MCC and control cell lines, CellTiter-Glo viability, 72 h; at 44.8 µM (top of the series) unless noted
Outline: as §3

[14] = system: UISO; assay: as above; details: MCC and control cell lines, CellTiter-Glo viability, 72 h; series mostly up to 46 µM
Outline: as §3

[15] = system: WaGa; assay: as above; details: MCC and control cell lines, CellTiter-Glo viability, 72 h; series mostly up to 46 µM
Outline: as §3

[16] = system: C33A; assay: Primary qHTS to identify gynecologic anti-cancer compounds using libraries of approved drugs and bioactive compounds (AID 1345084); details: Gynecologic cancer cell panel viability, ATPlite luminescence, 48 h; series mostly up to 57.5 µM; note: % is set by controls: 0 for no effect and ±100 for the full control effect; nearly all actives have a fitted effect of over 55% in size
Outline: (§4)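 Cells, 1,000 per well, were allowed to settle for 16 h at 37 C before compound addition. Five concentrations were tested for 48 h, and viability was read by ATPlite luminescence after 15 min at room temperature.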

[17] = system: CAOV3; assay: as above; details: Gynecologic cancer cell panel viability, ATPlite luminescence, 48 h; series mostly up to 57.5 µM
Outline: as §4

[18] = system: CASKI; assay: as above; details: Gynecologic cancer cell panel viability, ATPlite luminescence, 48 h; series mostly up to 57.5 µM
Outline: as §4

[19] = system: Es-2; assay: as above; details: Gynecologic cancer cell panel viability, ATPlite luminescence, 48 h; series mostly up to 57.5 µM
Outline: as §4

[20] = system: HEK293T; assay: qHTS assay to identify novel small-molecules to repurpose for Merkel cell carcinoma treatment (AID 1296009); details: MCC and control cell lines, CellTiter-Glo viability, 72 h; at 44.8 µM (top of the series) unless noted; note: nearly all actives have a fitted effect of over 60% in size; note: potency is the fitted concentration of half-maximal effect
Outline: as §3

O=c1cc(O)c(Cl)c[nH]1
inactive and 8.33 µM (active): Potency [15]
inactive: Potency [1] | Potency [2] | max response [3] -3.23% | outcome [3] | max response [4] 3.54% and 0.705% | max response [5] -15.6% | outcome [5] | max response [6] 2.19% | max response [7] 2.08% | outcome [7] | outcome [8] | Potency [9] | Potency [10] | Potency [11] | Potency [12] | outcome [13] | Potency [14] | Potency [16] | Potency [17] | Potency [18] | Potency [19]

O=C(O)CCn1c2c(c3ccccc31)C[C@H](NS(=O)(=O)c1ccc(F)cc1)CC2
inactive: max response [3] -4.51% | outcome [3] | max response [4] 3.39% and -17.8% | outcome [4] | max response [5] 4.42% and 4.82% | outcome [5] | max response [6] 0.769% and -7.72% | outcome [6] | max response [7] -9.59% and 4.36% | outcome [7] | outcome [8] | outcome [20] | Potency [9] | Potency [10] | Potency [11] | Potency [12] | outcome [13] | Potency [14] | Potency [15] | Potency [16] | Potency [17] | Potency [18] | Potency [19]

C[C@@H](CN1CC(=O)NC(=O)C1)N1CC(=O)NC(=O)C1
inactive and 3.72 µM (active): Potency [15]
inactive and 5.9 µM (active): Potency [11]
inactive: max response [3] 0.572% | max response [5] -7.01% | max response [6] 7.8% | Potency [9] | Potency [12] | Potency [14] | Potency [16] | Potency [17] | Potency [18] | Potency [19]
active: Potency [3] 148 nM | Potency [4] 235 nM | Potency [5] 23500 nM | Potency [7] 187 nM

C[C@@H]1CN(c2c(F)c(N)c3c(=O)c(C(=O)O)cn(C4CC4)c3c2F)C[C@H](C)N1
inactive: max response [3] -4.39% | outcome [3] | outcome [4] | max response [5] -0.171% | outcome [5] | max response [6] 8.25% and 3.23% | max response [7] 0.0179% and 2.17% | outcome [8] inactive [at 17.4 µM] | outcome [20] inactive [at 17.4 µM] | Potency [9] | Potency [10] | Potency [11] | Potency [12] | Potency [14] | Potency [15] | Potency [16] | Potency [17] | Potency [18] | Potency [19]

Nc1nc(F)nc2c1ncn2[C@@H]1O[C@H](CO)[C@@H](O)[C@@H]1O
active: Potency [3] 332 nM | Potency [4] 662 nM | Potency [6] 820 nM and 1.3 µM and 1.18 µM | Potency [9] 2350 nM | Potency [11] 16800 nM | Potency [14] 13.3 µM and 935 nM | Potency [15] 10.6 µM and 935 nM
inactive and 2.09 µM (active): Potency [10]
inactive: max response [3] -19.1% | max response [4] -7.93% | max response [5] -5.85% | outcome [6] | Potency [17] | Potency [18]

CC(C)OC(=O)OCOP(=O)(CO[C@H](C)Cn1cnc2c(N)ncnc21)OCOC(=O)OC(C)C
inactive: max response [3] -6.19% | outcome [3] | max response [4] -4.37% | outcome [4] | outcome [5] | outcome [6] | max response [7] -4.05% and -25.8% | outcome [8] | outcome [20] | Potency [9] | Potency [11] | Potency [12] | Potency [15] | Potency [16] | Potency [17] | Potency [18] | Potency [19]

NS(=O)(=O)c1cc2c(cc1Cl)NC(C(Cl)Cl)NS2(=O)=O (centres undefined)
inactive: max response [3] -3.96% | outcome [3] | max response [4] -0.123% | outcome [4] | max response [5] -16.1% | outcome [5] | max response [6] 9.97% | outcome [6] | max response [7] 3.32% and -1.25% | outcome [8] | outcome [20] | Potency [9] | Potency [11] | Potency [12] | Potency [14] | Potency [15] | Potency [16] | Potency [17] | Potency [18] | Potency [19]

CNS(=O)(=O)CCc1ccc2[nH]cc(C3CCN(C)CC3)c2c1
inactive: max response [3] -7.4% and 0.211% | outcome [3] | max response [4] -3.79% and -10.1% | outcome [4] | max response [5] 0.93% | outcome [5] | max response [6] -19.4% and 0.237% | outcome [6] | max response [7] 0.12% | outcome [7] | outcome [8] | outcome [20] | Potency [9] | Potency [11] | Potency [12] | outcome [13] | Potency [14] | Potency [15] | Potency [16] | Potency [17] | Potency [18] | Potency [19]

O=S(=O)(O)CCS
inactive: Potency [1] | Potency [2] | max response [3] 3.2% | outcome [3] | max response [4] -11.9% | outcome [4] | max response [5] -12.1% | outcome [5] | max response [6] 0.578% | max response [7] 1.04% and -6.12% | outcome [8] | outcome [20] | Potency [9] | Potency [11] | Potency [12] | Potency [14] | Potency [15] | Potency [16] | Potency [17] | Potency [18] | Potency [19]
